{
  "source": "PubChem BioAssay (NCI)",
  "note": "About 83,000 compounds went through this panel and 20% of them were active in at least one assay; those are over-represented in the sample as a whole.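 The endpoint reported here, percent growth, reads 100 for growth as untreated, 0 for no net growth and -100 for all cells dead.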 A number with no mark means an inactive call. Calls of active or inactive are those of the source.",
  "data": [
    {"test_system": "RPMI-8226 leukemia", "assay": "NCI-60 one-dose screen, 48 h (100 = growth as untreated, 0 = no growth, -100 = all killed)", "conditions": "10 µM", "description": "Growth inhibition of the RPMI-8226 human tumor cell line is measured as a screen for anti-cancer activity. Cells are grown in 96 well plates and exposed to the test compound for 48 hours. Compounds are tested at a single concentration, which is 10^-5 M for most compounds. The reported endpoint is percent growth (GI% or GIPRCNT), where numbers from 0 - 100% represent growth inhibition, and numbers from -100% - 0 represent cell death. For example, a value of 40 represents 60% growth inhibition. A value of 0 means no net growth occurred over the course of the experiment. A value of -40 indicates 40% of cells at the beginning of the experiment died by the end of the experiment. A value of -100 means all cells are dead at the end of the experiment.\nNCI-60 Human Tumor Cell Lines Screen was performed using the standard one-dose NCI protocol, which is described in more detail at https://dtp.cancer.gov/discovery_development/nci-60/default.htm.\nCompounds with GIPRCNT values below 10 were considered active. Activity score was based on GIPRCNT using the following formula: […]\nScore is 0 for GIPRCNT values of 100 or above, 50 for GIPRCNT values of 0, and 100 for GIPRCNT values of -100.", "values": [
      {"compound": "O=c1[nH][nH]c(Nc2ccccc2)c1N=Nc1ccc(F)cc1", "growth": "112%"},
      {"compound": "O=C1c2ccccc2C(=O)c2c1c(C(=O)c1ccc(Cl)cc1)n1c2ccc2c3ccccc3ccc21", "growth": "101%"},
      {"compound": "CN1CCc2c(sc3ncnc(N/N=C/c4cn(-c5ccccc5)nc4-c4ccc(Br)cc4)c23)C1", "growth": "35.8%"},
      {"compound": "Cc1cccc(-c2nc(Nc3ccccc3C(=O)O)c3ccccc3n2)c1", "growth": "28.6%"},
      {"compound": "CN(CCO)c1oc(-c2ccccc2)nc1[P+](c1ccccc1)(c1ccccc1)c1ccccc1", "growth": "7.8% (active)"},
      {"compound": "Cc1ccc2nc(-c3ccc(-c4nnc(SCC(=O)Nc5ccc(Br)cc5)o4)cc3)[nH]c2c1", "growth": "41.3%"},
      {"compound": "COc1ccc(CN2[C@@H](C(=O)NCc3ccc(C(=O)NO)cc3)Cc3c([nH]c4ccccc34)[C@@H]2C2CC2)cc1", "growth": "19.3%"},
      {"compound": "COc1ccc(C(=O)/C=C/c2cc(C(F)(F)F)cc(C(F)(F)F)c2)cc1S(N)(=O)=O", "growth": "3.03% (active)"},
      {"compound": "O/N=C(\\CSc1nnc(-c2c[nH]c3ccccc23)n1-c1ccccc1)c1ccc(Cl)cc1", "growth": "-13.4% (active)"},
      {"compound": "CN1C(=O)N(C)C2SC(N/N=C/c3ccccc3)=NC21", "note": "(stereo not given)", "growth": "97.4%"},
      {"compound": "CC1=C2C(=C[C@@](C)(CO)[C@@H]2O)/C(=N\\N)[C@](C)(O)C12CC2", "growth": "56.2%"},
      {"compound": "CC(=O)c1ccc(Nc2nc(SC(C)C)nc(-c3ccccc3)c2C#N)cc1", "growth": "90.3%"},
      {"compound": "COC1=C[C@@]23CCC(=O)N2CCc2cc4c(cc2[C@H]3[C@H]1OC(=O)C(C)(C)O)OCO4", "growth": "92.3%"},
      {"compound": "Oc1ccc(/C=C2\\CCCc3cc4ccc(O)cc4[o+]c32)c(O)c1", "growth": "50.6%"},
      {"compound": "COc1ccc2nc(Cl)c(-c3cc(-c4ccccc4)nc(N)n3)cc2c1", "growth": "-27% (active)"},
      {"compound": "Cc1cccc2cc(-c3cc(-c4ccccc4)nc(=O)[nH]3)c(Cl)nc12", "growth": "17.8%"},
      {"compound": "COc1ccc2[nH]c(O)c(N=NC(=O)COc3ccc(NC(=O)Nc4ccc(Cl)cc4)cc3)c2c1", "growth": "32.1%"},
      {"compound": "CN1C(=O)/C(=C/c2nccs2)SC1=S", "growth": "97.2%"},
      {"compound": "C#CCNC(=O)CCC(=O)OC[C@]12CC[C@@H](C(=C)C)[C@@H]1C1CC[C@@H]3[C@@]4(C)CCCNC(C)(C)[C@@H]4CC[C@@]3(C)[C@]1(C)CC2", "note": "(stereo not given in full)", "growth": "-6.58% (active)"},
      {"compound": "Cn1c(O)c(N=Nc2nc(-c3cc4ccccc4oc3=O)cs2)c2cc(Br)ccc21", "growth": "96.6%"},
      {"compound": "O=c1c2ccccc2nc(COc2ccccc2)n1/N=C/c1ccc(N2CCCC2)cc1", "growth": "64.1%"},
      {"compound": "COc1cc2c(cc1OC)/C(=C\\c1sc(Nc3ccc(O)cc3)nc1O)C(C(=O)O)=N2", "growth": "16.1%"},
      {"compound": "CCCCCc1ccc(S(=O)(=O)Nc2cc(-c3csc(N(C)C(C)=O)n3)ccc2N2CCN(C)CC2)cc1", "growth": "-9.26% (active)"},
      {"compound": "N#Cc1c(NC(=O)c2ccc(C(F)(F)F)cc2)sc2c1CCC(=O)C2", "growth": "7.34% (active)"},
      {"compound": "CC(=C(c1ccc(OCCN2CCCCCC2)cc1)c1ccc(OCCN2CCCCCC2)cc1)c1ccc(Cl)cc1", "growth": "-63.6% (active)"},
      {"compound": "O=C(NO)c1ccc(-c2nc3ccc4[nH]ncc4c3c3c2CCCC3)cc1", "growth": "-9.23% (active)"},
      {"compound": "COc1ccc2[nH]c(=O)c(CSc3nccc(-c4ccc(Cl)cc4)n3)cc2c1", "growth": "17.6%"},
      {"compound": "CC(=O)Nc1ccc(-c2cn(-c3cccc(C(=O)Nc4ccc(F)c(C(F)(F)F)c4)c3)nn2)cn1", "growth": "66.6%"},
      {"compound": "CN(C(=O)c1ccc(C(F)(F)F)cc1C(F)(F)F)c1sc2c(c1C#N)CCC(=O)C2", "growth": "14.3%"},
      {"compound": "Cc1ccc(CNC(=O)Cc2ccc3c(c2)CN(C2CCC(=O)NC2=O)C3=O)cc1", "note": "(stereo not given)", "growth": "30.3%"},
      {"compound": "COc1ccc2[nH]c(=O)c(CSc3cccc(N)c3)cc2c1", "growth": "44.8%"},
      {"compound": "CC1(C)CC[C@]2(C(=O)NCCCNCCCCNCCCN)CC[C@]3(C)C(=CC[C@@H]4[C@@]5(C)Cc6c([nH]c7ccccc67)C(C)(C)[C@@H]5CC[C@]43C)[C@H]2C1", "growth": "68.3%"},
      {"compound": "CN1CCN(c2ccc(Nc3nc(NCCCNC(=O)c4ccc(Cl)cc4)c4sccc4n3)cc2)CC1", "growth": "48.5%"},
      {"compound": "O=[N+]([O-])c1ccc(-c2nc(-c3ccccc3)c(-c3ccccc3)n2-c2ccc(S(=O)(=O)Nc3ncccn3)cc2)cc1", "growth": "33%"},
      {"compound": "COc1cccc(/C=N/NC(=O)c2ccc3nc(-c4ccc(Cl)cc4)[nH]c3c2)c1O", "growth": "-50.5% (active)"},
      {"compound": "COc1ccc(C(=O)NC(=S)N2CCN(c3ncnc4c3cnn4-c3ccccc3)CC2)cc1", "growth": "72.6%"},
      {"compound": "Cc1noc2c(Cc3ccccc3)nn(CC(=O)N/N=C/c3ccc(Br)cc3)c(=O)c12", "growth": "78.6%"},
      {"compound": "CC(=O)c1cc(C(=O)N2c3ccccc3Sc3ccccc32)n2ccc(C)cc12", "growth": "19.8%"},
      {"compound": "Cn1cc(/C=N/Nc2cccc(Cl)n2)c2ccccc21", "growth": "47.6%"},
      {"compound": "O=c1[nH]c2ccccc2cc1CSc1ccc(Nc2nccc(-c3ccc(C(F)(F)F)cc3)n2)cc1", "growth": "69.5%"}
    ]}
  ]
}
